In article PMC9911399, “Two distinct binding modes provide the RNA-binding protein RbFox with extraordinary sequence specificity” one finds binding signal data, which are given here for 34 molecules.

Changes are numbered by the printed parent chain; changes in the protein carry UniProt numbers. The full ranking holds about 16,000 sequences; the median of “ka relative to ugcaugu” is about 0.0091, and the highest 2% start at about 0.032. The sample as a whole holds a higher share of the highest values than the screen did.

B1: AUUCACC (DNA:RNA)
RNA: GGGAGACCGGAAUUCAGAUUGUCCAUUCACCUUAAAUCCCGUCGUAGCCACCA
DNA 1: CAATCTGAATTCCGGTCTCCC
DNA 2: TGGTGGCTACGACGGGATT
B2: GAGUUGU (DNA:RNA)
RNA: GGGAGACCGGAAUUCAGAUUGUCCGAGUUGUUUAAAUCCCGUCGUAGCCACCA
DNA 1: CAATCTGAATTCCGGTCTCCC
DNA 2: TGGTGGCTACGACGGGATT
B3: CAACGAU (DNA:RNA)
RNA: B2 RNA with G25C, G27A, U28C, U29G, G30A
DNA 1: CAATCTGAATTCCGGTCTCCC
DNA 2: TGGTGGCTACGACGGGATT
B4: AACCAAC (DNA:RNA)
RNA: B1 RNA with U26A, U27C, C30A
DNA 1: CAATCTGAATTCCGGTCTCCC
DNA 2: TGGTGGCTACGACGGGATT
B5: GAAACCA (DNA:RNA)
RNA: B2 RNA with G27A, U28A, U29C, G30C, U31A
DNA 1: CAATCTGAATTCCGGTCTCCC
DNA 2: TGGTGGCTACGACGGGATT
B6: UUUAAUU (DNA:RNA)
RNA: B1 RNA with A25U, C28A, C30U, C31U
DNA 1: CAATCTGAATTCCGGTCTCCC
DNA 2: TGGTGGCTACGACGGGATT
B7: CUGAUGU (DNA:RNA)
RNA: B2 RNA with G25C, A26U, U28A
DNA 1: CAATCTGAATTCCGGTCTCCC
DNA 2: TGGTGGCTACGACGGGATT
B8: UUGCAUG (DNA:RNA)
RNA: B1 RNA with A25U, U27G, C30U, C31G
DNA 1: CAATCTGAATTCCGGTCTCCC
DNA 2: TGGTGGCTACGACGGGATT
B9: UUGCAAG (DNA:RNA)
RNA: B1 RNA with A25U, U27G, C30A, C31G
DNA 1: CAATCTGAATTCCGGTCTCCC
DNA 2: TGGTGGCTACGACGGGATT
B10: GUGCAUA (DNA:RNA)
RNA: B1 RNA with A25G, U27G, C30U, C31A
DNA 1: CAATCTGAATTCCGGTCTCCC
DNA 2: TGGTGGCTACGACGGGATT
B11: UUGCAUC (DNA:RNA)
RNA: B1 RNA with A25U, U27G, C30U
DNA 1: CAATCTGAATTCCGGTCTCCC
DNA 2: TGGTGGCTACGACGGGATT
B12: UUGCAAA (DNA:RNA)
RNA: B1 RNA with A25U, U27G, C30A, C31A
DNA 1: CAATCTGAATTCCGGTCTCCC
DNA 2: TGGTGGCTACGACGGGATT
B13: GUGCAAG (DNA:RNA)
RNA: B1 RNA with A25G, U27G, C30A, C31G
DNA 1: CAATCTGAATTCCGGTCTCCC
DNA 2: TGGTGGCTACGACGGGATT
B14: UUGCAUA (DNA:RNA)
RNA: B1 RNA with A25U, U27G, C30U, C31A
DNA 1: CAATCTGAATTCCGGTCTCCC
DNA 2: TGGTGGCTACGACGGGATT
B15: GUGCAUC (DNA:RNA)
RNA: B1 RNA with A25G, U27G, C30U
DNA 1: CAATCTGAATTCCGGTCTCCC
DNA 2: TGGTGGCTACGACGGGATT
B16: GUGCAUG (DNA:RNA)
RNA: B1 RNA with A25G, U27G, C30U, C31G
DNA 1: CAATCTGAATTCCGGTCTCCC
DNA 2: TGGTGGCTACGACGGGATT
B17: CCUGUAG (DNA:RNA)
RNA: B1 RNA with A25C, U26C, C28G, A29U, C30A, C31G
DNA 1: CAATCTGAATTCCGGTCTCCC
DNA 2: TGGTGGCTACGACGGGATT
B18: UCGAGAU (DNA:RNA)
RNA: B2 RNA with G25U, A26C, U28A, U29G, G30A
DNA 1: CAATCTGAATTCCGGTCTCCC
DNA 2: TGGTGGCTACGACGGGATT
B19: CUGCACC (DNA:RNA)
RNA: B1 RNA with A25C, U27G
DNA 1: CAATCTGAATTCCGGTCTCCC
DNA 2: TGGTGGCTACGACGGGATT
B20: UGCACCC (DNA:RNA)
RNA: B1 RNA with A25U, U26G, U27C, C28A, A29C
DNA 1: CAATCTGAATTCCGGTCTCCC
DNA 2: TGGTGGCTACGACGGGATT
B21: CUGCACG (DNA:RNA)
RNA: B1 RNA with A25C, U27G, C31G
DNA 1: CAATCTGAATTCCGGTCTCCC
DNA 2: TGGTGGCTACGACGGGATT
B22: UGCCACG (DNA:RNA)
RNA: B1 RNA with A25U, U26G, U27C, C31G
DNA 1: CAATCTGAATTCCGGTCTCCC
DNA 2: TGGTGGCTACGACGGGATT
B23: UGCACGU (DNA:RNA)
RNA: B2 RNA with G25U, A26G, G27C, U28A, U29C
DNA 1: CAATCTGAATTCCGGTCTCCC
DNA 2: TGGTGGCTACGACGGGATT
B24: UGCACCG (DNA:RNA)
RNA: B1 RNA with A25U, U26G, U27C, C28A, A29C, C31G
DNA 1: CAATCTGAATTCCGGTCTCCC
DNA 2: TGGTGGCTACGACGGGATT
B25: GUAUAGC (DNA:RNA)
RNA: B1 RNA with A25G, U27A, C28U, C30G
DNA 1: CAATCTGAATTCCGGTCTCCC
DNA 2: TGGTGGCTACGACGGGATT
B26: GGGUUUC (DNA:RNA)
RNA: B2 RNA with A26G, G30U, U31C
DNA 1: CAATCTGAATTCCGGTCTCCC
DNA 2: TGGTGGCTACGACGGGATT
B27: GCGGGGG (DNA:RNA)
RNA: B2 RNA with A26C, U28G, U29G, U31G
DNA 1: CAATCTGAATTCCGGTCTCCC
DNA 2: TGGTGGCTACGACGGGATT
B28: GGGUUCU (DNA:RNA)
RNA: B2 RNA with A26G, G30C
DNA 1: CAATCTGAATTCCGGTCTCCC
DNA 2: TGGTGGCTACGACGGGATT
B29: GGGUUCC (DNA:RNA)
RNA: B2 RNA with A26G, G30C, U31C
DNA 1: CAATCTGAATTCCGGTCTCCC
DNA 2: TGGTGGCTACGACGGGATT
B30: GGGGUUC (DNA:RNA)
RNA: B2 RNA with A26G, U28G, G30U, U31C
DNA 1: CAATCTGAATTCCGGTCTCCC
DNA 2: TGGTGGCTACGACGGGATT
B31: UUCCGGG (DNA:RNA)
RNA: B1 RNA with A25U, U27C, A29G, C30G, C31G
DNA 1: CAATCTGAATTCCGGTCTCCC
DNA 2: TGGTGGCTACGACGGGATT
B32: CGGGUUC (DNA:RNA)
RNA: B2 RNA with G25C, A26G, U28G, G30U, U31C
DNA 1: CAATCTGAATTCCGGTCTCCC
DNA 2: TGGTGGCTACGACGGGATT
B33: GUGCGGG (DNA:RNA)
RNA: B2 RNA with A26U, U28C, U29G, U31G
DNA 1: CAATCTGAATTCCGGTCTCCC
DNA 2: TGGTGGCTACGACGGGATT
B34: GGGUUCG (DNA:RNA)
RNA: B2 RNA with A26G, G30C, U31G
DNA 1: CAATCTGAATTCCGGTCTCCC
DNA 2: TGGTGGCTACGACGGGATT

The assay deals with T1, RBFOX1 RRM (Homo sapiens, UniProt Q9NWB1 109-208).
T1 sequence: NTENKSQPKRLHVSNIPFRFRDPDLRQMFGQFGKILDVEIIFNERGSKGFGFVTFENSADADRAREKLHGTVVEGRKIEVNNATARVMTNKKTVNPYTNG
Briefly: EMSA; HiTS-Eq, 1 nM pool, 10 min; buffer printed only for the single-RNA assays: 10 mM Tris pH 7.5, 150 mM NaCl, 3.4 mM EDTA, 0.001% NP-40, 30 C. As to conditions: tags: His6 N-terminal (pET28a); label: 5' 32P. A digest of the protocol:
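Purified RbFox RRM (wild type or mutant) was equilibrated for 10 min in 50 µL with 1 nM of a 5′-radiolabelled pool of RNA with 7 randomized nucleotides, its flanks annealed to DNA oligonucleotides, across increasing protein concentrations. Free RNA was separated by 8% native PAGE, excised, reverse-transcribed, PCR-barcoded and sequenced on an Illumina HiSeq 2500. Relative association constants came from read-count changes of each variant against the control reaction, normalised to the cognate motif.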
For the molecule B1, the binding signal was 0.00129 KA relative to UGCAUGU.

Turning to B2, the binding signal was 0.0179 KA relative to UGCAUGU. Take B3: the binding signal is 0.00177 KA relative to UGCAUGU. Consider B4, for which the binding signal is 0.000641 KA relative to UGCAUGU. As for B5, the binding signal was 0.00223 KA relative to UGCAUGU.

Consider B6, for which the binding signal was 0.00658 KA relative to UGCAUGU. For B7 the value was 0.0201 KA relative to UGCAUGU; for B8, 1 KA relative to UGCAUGU; for B9, 0.0333 KA relative to UGCAUGU. In the case of B10, the binding signal is 0.0221 KA relative to UGCAUGU.

As for B11, the binding signal is 0.022 KA relative to UGCAUGU. For B12 the value was 0.0109 KA relative to UGCAUGU; for B13, 0.0274 KA relative to UGCAUGU. Take B14: the binding signal is 0.0139 KA relative to UGCAUGU.

In the case of B15, the binding signal was 0.0315 KA relative to UGCAUGU. For B16 the value was 1 KA relative to UGCAUGU; for B17, 0.00969 KA relative to UGCAUGU. For B18, the binding signal is 0.00776 KA relative to UGCAUGU.

B19: the binding signal was 0.0128 KA relative to UGCAUGU. For the molecule B20, the binding signal was 0.0142 KA relative to UGCAUGU. With B21, the binding signal is 0.616 KA relative to UGCAUGU.

Regarding B22, the binding signal is 0.0198 KA relative to UGCAUGU.

For the molecule B23, the binding signal is 0.514 KA relative to UGCAUGU. As to B24, the binding signal is 0.0145 KA relative to UGCAUGU. Regarding B25, the binding signal was 0.00925 KA relative to UGCAUGU.

For B26, the binding signal was 0.0237 KA relative to UGCAUGU. For B27 the value was 0.0269 KA relative to UGCAUGU. As for B28, the binding signal is 0.0166 KA relative to UGCAUGU. Turning to B29, the binding signal was 0.0348 KA relative to UGCAUGU. B30: the binding signal is 0.0437 KA relative to UGCAUGU. Regarding B31, the binding signal is 0.00531 KA relative to UGCAUGU. On to B32, for which the binding signal is 0.0418 KA relative to UGCAUGU.

As to B33, the binding signal was 0.0167 KA relative to UGCAUGU.

For B34, the binding signal is 0.026 KA relative to UGCAUGU.
